Hits are enriched below; roughly 18% of the tested compounds scored in any of these assays.
PLK1 PBD block: inhibitors of human PLK1 polo-box domain binding; P53350; Plk1 PBD binding of FITC phosphopeptide, fluorescence polarization; 360,000 compounds, 2.8% hits; Potency, µM, usual class: inhibitors; AID 720504; note: series mostly up to about 57 µM; nearly all actives have a fitted effect of over 65% in size
Target sequence (P53350 whole entry, looked up, the tested form may be a part): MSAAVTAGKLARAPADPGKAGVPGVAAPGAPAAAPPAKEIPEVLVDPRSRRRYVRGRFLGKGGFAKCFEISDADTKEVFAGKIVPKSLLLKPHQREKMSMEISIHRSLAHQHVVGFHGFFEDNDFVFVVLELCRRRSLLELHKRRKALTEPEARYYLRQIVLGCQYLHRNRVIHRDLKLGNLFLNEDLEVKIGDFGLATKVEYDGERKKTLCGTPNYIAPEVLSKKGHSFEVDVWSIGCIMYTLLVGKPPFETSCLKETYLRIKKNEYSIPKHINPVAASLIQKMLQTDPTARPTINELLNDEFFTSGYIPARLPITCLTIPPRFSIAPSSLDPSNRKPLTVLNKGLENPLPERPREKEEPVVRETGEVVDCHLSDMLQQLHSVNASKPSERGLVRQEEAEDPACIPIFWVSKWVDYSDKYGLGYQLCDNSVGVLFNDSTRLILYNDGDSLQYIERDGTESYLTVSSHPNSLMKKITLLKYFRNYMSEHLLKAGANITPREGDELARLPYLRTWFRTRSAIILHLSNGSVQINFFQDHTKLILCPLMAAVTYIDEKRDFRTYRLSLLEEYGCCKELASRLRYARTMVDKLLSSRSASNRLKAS
GCN5L2 inh: GCN5L2 (KAT2A) acetyltransferase inhibition; AID 504327; Q92830; Potency, µM (titrated, usually from 58.9 µM), actives largely listed as inhibitors; GCN5L2 HAT assay, ThioGlo1 CoA-SH fluorescence; 390,000 compounds, 0.21% hits
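ThioGlo1-coupled HAT assay: 20nM GCN5L2, 70uM acetyl-CoA, 75uM H3(1-25) peptide, pH 7.5. Fluorescence read at 340/540nm at start and after 20 min at room temperature.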
TDP1 inh: blocks human tyrosyl-DNA phosphodiesterase 1. Potency, µM (top dose mostly 130 µM), usual class: inhibitors. recombinant TDP1, AlphaScreen DNA substrate cleavage. Q9NUW8. 350,000 compounds, 0.28% hits. AID 485290; note: nearly all actives have a fitted effect of over 40% in size
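Enzyme-compound mixtures sat 15 min at room temperature, followed by a 5 min reaction with 15 nM final substrate and 10 min with AlphaScreen beads. Recombinant human Tdp1 was used at 1 nM final.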
DT40 TDP1 CPT: growth inhibition of DT40 Tdp1-/-;hTDP1 cells with camptothecin (screen for TDP1 inhibitors). chicken DT40 Tdp1-/-;hTDP1 cells + 20 nM CPT, ATP luminescence, 48 h. Potency, µM (series often up to 46.2 µM), actives largely listed as inhibitors. 420,000 compounds, 12% hits. AID 686979; note: nearly all actives have a fitted effect of over 55% in size
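Cell growth measured by CellTiter-Glo luminescence after a minimum 48 h, 37 C compound exposure with 20 nM CPT in Tdp1-knockout DT40 cells stably expressing hTDP1, seeded 400/well; qHTS titration format.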
VDR inh: inhibitors of human vitamin D receptor; P11473; VDR-SRC2-3 peptide fluorescence polarization, 2 h; Potency, µM, usual class: inhibitors; 400,000 compounds, 0.93% hits; AID 504847
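Inhibition of the VDR/SRC2-3 peptide interaction is quantified by fluorescence polarization. Compounds (23 nl, pintool) incubate with the reagents for 2 hours at ambient room temperature.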
DT40 TDP1 no CPT: qHTS for Inhibitors of human tyrosyl-DNA phosphodiesterase 1 (TDP1): qHTS in cells in absence of CPT; DT40 Tdp1-/- hTDP1 cells, no CPT, ATP luminescence, 48 h; Potency, µM (top dose mostly 46.2 µM), actives largely listed as inhibitors; 420,000 compounds, 15% hits; AID 686978, 2013; note: nearly all actives have a fitted effect of over 55% in size
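Chicken DT40 Tdp1-/- cells stably complemented with human TDP1 were seeded at 400 cells/well with DMSO in place of 20 nM camptothecin. After compound pinning, cells grew at least 48 hr at 37 °C; viability read by CellTiter-Glo luminescence.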
Numbers stand for hits; - = inactive; ? = inconclusive; . = not tested or not shown; [ ] = dose if it differs, or a comment. Calls come from the whole dose curve; as a rule, active = well fitted curve in the direction sought with a large enough effect; inconclusive = small, poorly fitted or top-dose-only effect, or another doubt; inactive = no such curve, though single readings can be large; an effect the other way counts as inactive or inconclusive.

SMILES | PLK1 PBD block | GCN5L2 inh | TDP1 inh | DT40 TDP1 CPT | VDR inh | DT40 TDP1 no CPT
CCOc1ccc(OCC)c(NC(=O)C2CCN(S(=O)(=O)c3ccc(Br)s3)CC2)c1 | . | - | -[12.3 µM] | - | - | -
CN(C)C(=S)Nc1cccc(C(F)(F)F)c1 | - | - | - | 26µM | - | ?
Cn1cccc1C(=O)N1CCC2(CCCN(Cc3ccncc3)C2)CC1 | . | - | . | - | - | -
CCC(=O)N1c2ccccc2[C@@H](N(C(C)=O)c2ccccc2)C[C@H]1C | - | ? | - | - | - | -
COc1ccc(C(=O)O/N=C2\C(=O)N(C)c3ccccc32)cc1 | ? | . | . | 7.3µM | - | 5.8µM
Oc1ccc(/C=C/c2ccc(/C=C/c3ccc(O)cc3)c(Br)c2)cc1 | . | - | . | . | - | .
COc1cc(OC)c(C=CC(=O)c2ccccc2O)c(OC)c1 | - | . | . | ? | - | ?
Cc1nc2ccccc2cc1OCc1ccccc1 | - | - | - | 12µM | - | 16µM
CSc1cccc(NC(=O)C2CCN(S(=O)(=O)c3ccc4c(c3)NC(=O)CO4)CC2)c1 | - | - | - | ? | - | ?
O=C(CSc1oc(-c2ccccc2)nc1S(=O)(=O)c1ccc(Br)cc1)c1ccccc1 | . | - | - | ? | - | 10µM
CN1CCN(C(=O)c2ccccc2NC(=O)c2ccccc2)CC1 | - | - | - | - | - | -
Cc1cc(C)n(CCc2nc3c4ccccc4nc(N4CCN(c5ccccc5)CC4)n3n2)n1 | . | - | - | 2.91µM | - | 3.26µM
C#CCOc1ccc(/C=C2\SC(=S)N(Cc3cccnc3)C2=O)cc1 | - | - | - | 3.3µM | - | 4.6µM
CC(C)Cc1nnc(NC(=O)c2cc([N+](=O)[O-])ccc2N2CCOCC2)s1 | - | ? | - | - | - | -
Cc1cc2oc(=O)cc(-c3ccccc3)c2c(C)c1-c1ccc(C#N)cc1 | - | - | - | 16.4µM | - | 16.4µM
CCOC(=O)c1c(-c2cccs2)csc1NC(C)=O | - | - | - | - | - | ?
CN1CCN(c2ccc(S(=O)(=O)N3CCOCC3)cc2)CC1 | - | ? | - | - | - | -
COc1ccccc1C(=O)Nc1ccc2nc(SCC(=O)N3CCCC3)sc2c1 | . | - | - | ? | - | 4.1µM
Cc1ccccc1-c1ccc2ncnc(NC3CC3)c2c1 | . | - | . | 16.4µM | ? | ?
CCOCCOC(=O)c1[nH]c2c(c1C)C(=O)CC(c1ccc(OC)c(OC)c1)C2 (stereo unspecified) | - | - | . | ? | - | 13µM
CCOc1ccc(C(=O)N(CN2CCCC2=O)c2ccc(C)cc2)cc1 | - | - | - | 8.2µM | - | 23µM
COc1ccc(NC(=O)C(c2cc3ccccc3o2)n2c(=O)c(-c3cc4ccccc4[nH]3)nc3ccccc32)cc1 (stereo unspecified) | - | . | . | ? | . | ?
O=C(c1ccc2nc(-c3ccco3)c(-c3ccco3)nc2c1)N1CCN(c2ncccn2)CC1 | - | - | . | ? | - | ?
Cc1ccc(N(CC(=O)N2CCN(c3cc(Cl)ccc3C)CC2)S(=O)(=O)c2c(C)noc2C)cc1 | . | - | - | 21µM | - | 9.2µM
CC1(C)CC(c2nc(-c3ccc(Br)cc3)cs2)CCS1 (stereo unspecified) | 3.77µM | - | - | ? | ? | ?
SMILES | PLK1 PBD block | GCN5L2 inh | TDP1 inh | DT40 TDP1 CPT | VDR inh | DT40 TDP1 no CPT
CCOc1ccc(C2CC(=O)c3c([nH]c(C(=O)OCCOc4ccccc4)c3C)C2)cc1 (stereo unspecified) | . | - | -[12.3 µM] | 13µM | - | 15µM
COc1cccc(N2CCN(C(=O)c3ccc(CS(=O)Cc4ccc(Cl)cc4)o3)CC2)c1 (stereo unspecified) | - | - | - | ? | - | 18µM
Nc1cc[n+](CC(=O)c2ccccc2)cc1 | - | - | . | ? | - | ?
Cc1ccc(C(=O)NC(Cc2c[nH]c3ccccc23)C(=O)O)cc1 (stereo unspecified) | - | - | - | - | - | -
O=C(NCCc1ccc(Cl)cc1)c1ccc2c(c1)N(Cc1c(F)cccc1Cl)C(=O)CS2 | . | - | - | 9.2µM | - | 2.6µM
O=C(CSc1nnc(-c2ccc(Br)cc2)n1C1CCCCC1)N1CCCC1 | - | - | - | ? | - | 23µM
Cc1ccc(S(=O)(=O)CCC(=O)Nc2ccccc2N2CCCC2)cc1 | - | - | - | ? | - | -
Cc1nc(-c2cccc(F)c2)sc1CCNC(=O)C(=O)Nc1ccc2c(c1)OCO2 | . | - | - | ? | - | -
CN(C)CCNc1cnn(-c2ccccc2)c(=O)c1Cl | - | - | - | - | - | -
COC(=O)c1sc(-c2ccc(C(C)(C)C)cc2)cc1NC(=O)CSCC(=O)O | ? | ? | - | ? | - | ?
Cc1cc(/C=C2/NC(=O)N(Cc3ccccc3F)C2=O)c(C)n1C | 29.9µM | - | - | ? | - | ?
O=C(Cn1c(O)c(N=NC(=O)c2ccncc2)c2ccccc21)Nc1ccccc1 | - | - | - | - | - | -
COc1ccc(OC)c2c(/C=C/c3ccc(N(C)C)cc3)ccnc12 | . | . | . | 10µM | . | 6.3µM
COc1cccc(CNC(=O)CCl)c1 | - | - | - | - | - | -
COc1ccccc1-c1cc(NC=O)c2ncc(-c3ccc(S(C)(=O)=O)cc3)n2c1 | - | . | . | 12µM | . | 9.2µM
Cc1nn(C(C)C(=O)NCCc2ccco2)c(=O)c2nn(-c3ccccc3)c(C)c12 (stereo unspecified) | ? | - | - | ? | ? | ?
Cc1oc(-c2ccc(C(=O)Nc3ccc(F)cc3F)cc2)nc1COc1ccccc1 | . | - | - | - | - | -
Cc1cc(NC(=O)c2ccccc2)n(-c2nc3ccccc3[nH]2)n1 | - | - | - | ? | - | -
COc1ccc(/C(N)=N/OC(=O)c2ccc(OC)c([N+](=O)[O-])c2)cc1OC | - | - | - | ? | - | 12µM
COC(=O)C[C@H]1CC[C@H](NC(=O)c2cccc(F)c2)[C@@H](CO)O1 | - | . | . | - | . | -
Cc1cc2c(cc1C)-n1nnnc1C(N(Cc1ccccc1)Cc1ccccc1)C(=O)N2 (stereo unspecified) | - | . | . | ? | . | 21µM

Screens from PubChem BioAssay.
